Screening data as filed in PubChem BioAssay.
Sampled rows, rich in hits. Any-hit rate of the full collection: about 2.2%.
ANO1 block: blocks the mouse calcium-activated chloride channel TMEM16A | HEK293 TMEM16A/YFP iodide influx fluorescence, ionomycin | normalized B-score (activity score, 25-100; higher = stronger inhibition) at 10 µM | 1.2% of 310,000 active | Q8BHY3 | AID 588511;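 active = ratio plate-corrected score three or more library SD toward inhibition, starting fluorescence score within five deviations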;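 also: score derived from kinetic fluorescence span divided by baseline fluorescence per well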
TLR4 MyD88 comp: TLR4-MyD88 interaction inhibition in cells; 0.18% of 200,000 active; inhibition, % at 8.4 µM; HeLa CL3-4 TLR4/MyD88 BLA complementation, FRET ratio; O00206+Q99836; in the data active = inhibition above about 25%;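 also: 0% = vehicle and 100% = reference inhibitor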
Target sequence (O00206 whole entry, looked up): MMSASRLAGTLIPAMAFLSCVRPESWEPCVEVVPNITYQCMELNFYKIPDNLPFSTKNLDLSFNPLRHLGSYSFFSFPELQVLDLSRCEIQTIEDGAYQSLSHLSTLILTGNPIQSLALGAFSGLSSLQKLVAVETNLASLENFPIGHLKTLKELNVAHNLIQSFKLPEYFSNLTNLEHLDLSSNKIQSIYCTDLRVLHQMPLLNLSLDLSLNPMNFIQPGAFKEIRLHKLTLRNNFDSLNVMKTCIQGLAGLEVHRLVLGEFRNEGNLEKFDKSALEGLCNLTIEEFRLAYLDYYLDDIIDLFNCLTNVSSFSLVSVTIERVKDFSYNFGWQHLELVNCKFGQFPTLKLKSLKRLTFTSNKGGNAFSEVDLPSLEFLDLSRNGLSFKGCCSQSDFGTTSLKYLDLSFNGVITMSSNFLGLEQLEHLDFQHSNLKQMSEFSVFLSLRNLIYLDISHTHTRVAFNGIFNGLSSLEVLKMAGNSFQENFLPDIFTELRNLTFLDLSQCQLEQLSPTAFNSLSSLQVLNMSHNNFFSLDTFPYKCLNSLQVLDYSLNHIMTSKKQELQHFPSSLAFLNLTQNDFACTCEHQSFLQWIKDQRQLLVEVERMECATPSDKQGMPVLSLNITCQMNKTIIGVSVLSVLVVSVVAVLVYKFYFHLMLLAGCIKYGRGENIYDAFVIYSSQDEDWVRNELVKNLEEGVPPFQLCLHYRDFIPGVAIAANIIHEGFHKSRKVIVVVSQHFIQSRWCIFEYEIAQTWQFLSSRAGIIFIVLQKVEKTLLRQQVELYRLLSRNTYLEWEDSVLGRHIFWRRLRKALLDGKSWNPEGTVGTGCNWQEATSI
Target sequence (Q99836 whole entry, looked up): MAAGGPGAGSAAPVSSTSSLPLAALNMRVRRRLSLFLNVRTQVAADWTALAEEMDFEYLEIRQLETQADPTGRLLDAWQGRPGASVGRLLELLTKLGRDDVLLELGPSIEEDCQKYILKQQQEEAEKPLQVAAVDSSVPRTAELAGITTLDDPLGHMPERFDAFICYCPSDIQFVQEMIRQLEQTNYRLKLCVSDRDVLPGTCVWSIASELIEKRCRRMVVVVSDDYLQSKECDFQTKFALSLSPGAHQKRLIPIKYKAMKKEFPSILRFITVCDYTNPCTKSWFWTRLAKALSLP
GRK2 inh: human GRK2 inhibition via aptamer displacement | P25098 | bead flow cytometry, FAM-aptamer displacement from GRK2 | inhibition of aptamer binding, % at 10 µM | 0.59% of 330,000 active | AID 488847;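 active = inhibition of aptamer binding above 40%, roughly 3 SD of noise, on plates passing a quality check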;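 also: median bead fluorescence of bound FAM aptamer so fluorescent compounds give negative values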
TMEM16A act: mouse TMEM16A channel activation, primary screen; Q8BHY3; 0.3% of 340,000 active; HEK293 TMEM16A/YFP-H148Q/I152L, iodide quench fluorescence; stronger effect = lower value; B-score at 10 µM;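 active = fluorescence-ratio B-score plate-corrected deviation score at least 3 library SD below zero, with starting fluorescence score within 5 deviations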;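 also: channel opened by trigger with iodide after compound preincubation; score built on the fluorescence ratio of max minus min over baseline; more negative score means more quench and so TMEM16A activation or potentiation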
TLR9-MyD88 inh: inhibitors of human TLR9-MyD88 binding; inhibition, % at 4.98 µM; AID 504734; 0.21% of 340,000 active; CHO BLA complementation TLR9-MyD88, CCF4 FRET ratio;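 active = inhibition above the mean over all tested compounds plus 3 SD, cut at about 21% in these data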;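 also: 0% = DMSO only wells and 100% = clavulanate BLA inhibitor control wells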
NOD2-RIPK2 inh: inhibitors of human NOD2-RIPK2 interaction; 0.38% of 360,000 active; CHO BLA complementation NOD2-RIPK2, CCF4 ratio; inhibition, % at 4.98 µM; AID 624267; in the data active = inhibition above about 21%;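 also: 0% = vehicle only and 100% = reference blocker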
GRK2 inh confirm: confirmation of human GRK2 inhibitors displacing RNA aptamer | aptamer displacement, % at 10 µM | 4% of 2,000 active | bead-bound GRK2, FAM-aptamer displacement, flow cytometry | shares compounds with GRK2 inh;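 active = aptamer displacement above 40%, near three times the noise of non-fluorescent compounds, on plates passing quality checks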;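 also: negative values mostly reflect intrinsic compound fluorescence rather than true enhancement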
Aptamer quench 1: counter-screen for GRK2 aptamer inhibitors: fluorescent aptamer quenchers; shares compounds with GRK2 inh; Fluorescent RNA aptamer beads, quenching, flow cytometry; stronger effect = higher value; fluorescence change (kMESF span), kMESF (concentration not given with the values); 110 tested, under 10 active; AID 504521;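 active = compounds whose bead fluorescence drops by more than 37 kMESF across the dose range, marking them as dye quenchers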
FAM quench CP1: quenches fluorescent RNA aptamer, GRK2 hit artifact. shares compounds with GRK2 inh. Carboxyfluorescein RNA aptamer on beads, flow cytometry quenching; stronger effect = lower value. fluorescence response (% of DMSO), % at 10 µM. 2,000 tested, under 10 active;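 active = compounds that quench the bead-bound fluorescent RNA probe, cutting fluorescence to under half of the solvent control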;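 also: counterscreen run without GRK2 so only probe quenching by compound is measured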
GRK2 CP2: confirmation of human GRK2 inhibitors binding RNA aptamer site | shares compounds with GRK2 inh | bead-bound GRK2, FAM-aptamer displacement, flow cytometry | inhibition of aptamer binding, % at 10 µM | 360 tested, under 10 active | AID 504782;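 active = inhibition of aptamer binding above 40%, about triple the noise seen with nonglowing compounds, on plates passing quality control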;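 also: negative values mostly come from compounds that fluoresce themselves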
FAM quench CP2: aptamer fluorescence quenching in GRK2 counter-screen | shares compounds with GRK2 inh | carboxyfluorescein RNA aptamer beads, flow cytometry quenching; stronger effect = lower value | fluorescence response vs DMSO, % at 10 µM | 360 tested, under 10 active | AID 588494;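 active = response vs DMSO under 50%, meaning signal dropped by over half, treated as fluorescence quencher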;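 also: labelled aptamer on streptavidin beads without GRK2 as a quench counter-screen; 100% = bead fluorescence of DMSO wells and lower means quenching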
* marks the source's active call; other numbers are inactive results; i = inactive; . = not tested or not shown.

SMILES	ANO1 block	TLR4 MyD88 comp	GRK2 inh	TMEM16A act	TLR9-MyD88 inh	NOD2-RIPK2 inh	GRK2 inh confirm	FAM quench CP1	others
O=C(CSc1nnc(NC(=O)Cc2ccccc2)s1)NCc1ccco1	i	11.9	60.0*	i	-6.7	-1.2	-0.6	92.4
COC(=O)c1ccc2c(c1)C(=O)/C(=C/c1ccc(C)cc1)O2	i	4.9	1.0	i	-7.1	-1.0	.	.
COc1ccc(CN(C)C(=O)Cn2ccsc2=N)cc1OC	i	.	0.0	i	-5.4	5.7	3.6	96.5
C=C(C)C(=O)Nc1cccc(C2=NOC3(C2)C[C@@H](C(N)=O)N(C(=O)/C=C/CC)C3)c1 (stereo partly specified)	i	.	61.0*	i	-3.3	3.5	41.2*	99.1	Aptamer quench 1=11.1
Oc1c(Cl)cc(Cl)c2cccnc12	.	-2.3	.	i	5.8	-1.6	.	.
CCC(=O)N1CCc2cc(S(=O)(=O)CCC(=O)NCc3cccs3)ccc21	i	-9.9	0.0	i	8.5	-11.7	.	.	GRK2 CP2=11.5;FAM quench CP2=99.0
CCOC(=O)Cn1c(=O)n(Cc2ccco2)c(=O)c2ccc(C(=O)NC3CCCC3)cc21	i	-6.7	86.0*	i	-4.0	1.9	-2.2	102.9
COc1ccc(C(=O)C2CCCN(Cc3cnc(N4CCOCC4)s3)C2)cc1F (stereo unspecified)	i	.	0.0	i	0.6	-0.6	-2.2	100.1
C1CN=C(NC23CC4CC(CC(C4)C2)C3)C1	i	5.7	0.0	i	-14.0	0.0	.	.
CCCNS(=O)(=O)c1ccc(OC)c(Cl)c1Cl	i	4.4	0.0	i	-2.1	0.8	.	.
CC(CNc1nc2ccccc2n2cnnc12)c1ccccc1 (stereo unspecified)	i	.	42.0*	i	-4.2	-9.1	-2.9	103.0
COc1ccc(CCN2CC(C(=O)N(C)CCOc3ccccc3)CCC2=O)cc1 (stereo unspecified)	i	.	0.0	i	6.0	-2.7	1.6	95.7
COC1=CC(=O)OC(c2ccccc2C(F)(F)F)C1 (stereo unspecified)	.	.	.	.	.	1.9	.	.
O=C(Nc1ccccc1C(=O)Nc1ccc(Br)cn1)c1ccccc1Cl	.	.	44.0*	i	-4.0	-9.0	.	.	GRK2 CP2=15.9;FAM quench CP2=100.0
CSc1nc(NCc2ccco2)c2ccccc2n1	i	0.0	0.0	i	1.4	3.0	.	.
CCN1/C(=C/C=C/c2sc3ccccc3[n+]2CC)Sc2ccccc21	i	.	100.0*	i	-7.7	4.5	100.8*	94.5	Aptamer quench 1=-1.3
CC(C)C[C@H](NC(=O)[C@H](Cc1ccccc1)n1c(=O)[nH]c2ccccc2c1=O)C(=O)N1CCC[C@@H]1C(=O)O	i	.	3.0	i	5.1	0.1	.	.
COc1ccc(C(N)c2csc(Nc3ccc(S(C)(=O)=O)cc3)n2)cc1 (stereo unspecified)	.	.	.	.	.	9.6	.	.
Cc1ccc(C(=O)NCCN2CCC(n3c(=O)[nH]c4ccccc43)CC2)cc1C	.	.	.	.	.	-3.3	.	.
COc1cc(/C=C2/SC(=S)N(Cc3ccccc3)C2=O)ccc1O	i	.	8.0	i	5.8	-4.4	.	.
CC(C)Oc1cccc(C(=O)C2CCCN(Cc3cnc(N4CCOCC4)s3)C2)c1 (stereo unspecified)	i	2.5	53.0*	i	1.0	12.3	-2.5	94.7
Cc1ccc(C(=O)N/N=C/c2cc(Br)ccc2O)cn1	i	.	73.0*	i	-3.0	3.6	-0.9	93.2
O=C1NC(=O)c2cc(NC(=O)C3CCCCC3)ccc21	i	-2.3	100.0*	i	-2.1	-5.9	-9.3	98.5
CCOc1ccc(C2=NNC(c3cccnc3)=Nc3ccc(OC)cc32)cc1	i	10.3	100.0*	i	8.5	3.2	3.5	101.1
CC(C)N(CCn1c(SCC(=O)Nc2cccnc2Cl)nc2ccccc2c1=O)C(C)C	.	.	42.0*	i	8.0	-5.7	.	.	GRK2 CP2=-8.5;FAM quench CP2=99.0
SMILES	ANO1 block	TLR4 MyD88 comp	GRK2 inh	TMEM16A act	TLR9-MyD88 inh	NOD2-RIPK2 inh	GRK2 inh confirm	FAM quench CP1	others
COc1cc(CCC(=O)NCc2ccc(S(N)(=O)=O)cc2)cc(OC)c1OC	i	.	1.0	.	-1.3	-2.6	.	.
O=C(COC(=O)Cc1ccc(-c2ccccc2)cc1)NCc1ccccc1	i	-3.8	0.0	i	6.2	-1.1	-2.9	79.4
CC(=O)c1cccc(NC(=O)c2cc(-c3ccc(F)cc3)on2)c1	i	-1.1	0.0	i	-2.3	-6.7	-0.9	96.9
COC(=O)c1ccccc1NC(=O)/C=N/O	i	-4.5	1.0	i	8.2	5.2	.	.
O=C(Nc1ccc(Cl)cc1)N1CCN(C(=O)C2CCCO2)CC1 (stereo unspecified)	i	.	1.0	i	-15.1	-7.1	.	.
COc1cccc(-c2coc3c(C)c4oc(=O)c(CC(=O)O)c(C)c4cc23)c1	i	.	5.0	i	-6.6	5.1	.	.
CN(C)CCNC(=O)Cn1c(=O)c2cccn2c2ccc(F)cc21	i	.	0.0	i	-0.3	-3.3	.	.
O=C(CCCN1C(=O)/C(=C/c2cccs2)SC1=S)Nc1cccc(C(=O)O)c1	i	-15.6	95.0*	i	0.0	1.7	1.2	100.6
O=C(c1cccc2ccccc12)C1CCCN(C(=O)c2ccc(N3CCOCC3)cc2)C1 (stereo unspecified)	i	-3.2	3.0	i	1.2	-1.5	-2.2	100.3
COc1ccc(-n2c(C)cc(C(=O)CSc3nnc(-c4ccoc4C)n3C)c2C)cc1	i	0.1	91.0*	i	-2.2	1.3	1.5	100.4
CNc1nc(-c2ccccc2)c2sccc2n1	.	.	.	.	.	-6.0	.	.
c1ccc(-c2nc(NCCCn3ccnc3)c3oc4ccccc4c3n2)cc1	i	-3.2	1.0	i	4.7	8.2	.	.
OC(COc1ccc(C2C=CCC2)cc1)CN1CCCCC1 (stereo unspecified)	i	0.3	62.0*	i	-0.4	-11.1	-74.7	105.4
C#CCOCCOCCOCCNc1nc(N2CCN(C(=O)CCCCCCCCCCNC(=O)[C@@H]([C@H](C)O)n3cc(C)nn3)CC2)nc(N2CCN(C(=O)CCCCCCCCCCNC(=O)[C@@H]([C@H](C)O)n3cc(C)nn3)CC2)n1	i	.	52.0*	i	-2.4	-3.1	5.0	101.9
COc1cccc(-c2c(NC(C)=O)n(C)c3ccccc3c2=O)c1	i	.	46.0*	i	-0.9	0.1	-1.8	100.6
